# From PMC7862700, “An all-to-all approach to the identification of sequence-specific readers for epigenetic DNA modifications on cytosine”
# Columns and labels:
# Test in all cases: DAPPL (digital affinity profiling via proximity ligation, sequencing); 10 mM Tris-HCl pH 7.5, 50 mM NaCl, 1 mM DTT, 4% glycerol, room temperature, 30 min; GST-TFs on glutathione beads, 16-mer random dsDNA library, 0.1% formaldehyde crosslink after washing; high values mean tight binding
# Conditions in all cases: protein: recombinant; tags: N-terminal GST; dsDNA, one strand shown
# GABPA = target: T1, GABPA (Homo sapiens, UniProt Q06546 1-454)
# T1 sequence: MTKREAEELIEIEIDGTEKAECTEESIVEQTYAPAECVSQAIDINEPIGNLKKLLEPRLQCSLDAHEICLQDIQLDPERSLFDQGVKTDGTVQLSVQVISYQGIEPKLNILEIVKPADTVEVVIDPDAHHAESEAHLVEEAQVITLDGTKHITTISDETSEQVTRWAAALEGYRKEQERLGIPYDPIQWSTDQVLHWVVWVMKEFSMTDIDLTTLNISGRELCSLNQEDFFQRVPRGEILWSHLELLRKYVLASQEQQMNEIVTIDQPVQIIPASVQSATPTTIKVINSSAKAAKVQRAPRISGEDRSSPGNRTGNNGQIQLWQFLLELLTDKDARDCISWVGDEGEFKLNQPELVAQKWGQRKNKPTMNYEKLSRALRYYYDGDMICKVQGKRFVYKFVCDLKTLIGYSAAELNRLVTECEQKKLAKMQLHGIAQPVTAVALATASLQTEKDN
# How it was run: (§1)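 Pools were built from human transcription factors expressed in yeast as GST fusions, captured on glutathione beads and DNA-barcoded, along with a tag-only sample. Incubation with 200 nmole of a 16-mer random double-stranded DNA library lasted 30 min at room temperature in Tris/NaCl/DTT/glycerol buffer, and was followed by washing, 0.1% formaldehyde crosslinking, proximity ligation, PCR amplification and Illumina NextSeq500 sequencing. Binding signal is the quotient of each hexamer's read frequency for a factor and its frequency for the tag-only sample.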
# EHF = target: T2, EHF (Homo sapiens, UniProt Q9NZC4 1-300)
# T2 sequence: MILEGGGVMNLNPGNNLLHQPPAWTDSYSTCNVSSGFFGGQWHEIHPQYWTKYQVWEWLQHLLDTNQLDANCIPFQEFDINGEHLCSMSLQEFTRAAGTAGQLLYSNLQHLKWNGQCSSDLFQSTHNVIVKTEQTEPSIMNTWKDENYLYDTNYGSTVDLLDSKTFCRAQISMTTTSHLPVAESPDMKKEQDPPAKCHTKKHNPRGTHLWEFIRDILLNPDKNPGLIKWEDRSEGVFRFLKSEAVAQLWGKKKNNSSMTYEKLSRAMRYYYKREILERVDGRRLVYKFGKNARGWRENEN
# How it was run: as §1
# SPI1 = SPI1 (Homo sapiens, UniProt P17947 1-270)
# How it was run: as §1
# ETV5 = ETV5 (Homo sapiens, UniProt P41161 1-510)
# How it was run: as §1
# ELF4 = ELF4 (Homo sapiens, UniProt Q99607 1-663)
# How it was run: as §1
# ELK4 = target: T3, ELK4 (Homo sapiens, UniProt P28324-2 1-405)
# T3 sequence: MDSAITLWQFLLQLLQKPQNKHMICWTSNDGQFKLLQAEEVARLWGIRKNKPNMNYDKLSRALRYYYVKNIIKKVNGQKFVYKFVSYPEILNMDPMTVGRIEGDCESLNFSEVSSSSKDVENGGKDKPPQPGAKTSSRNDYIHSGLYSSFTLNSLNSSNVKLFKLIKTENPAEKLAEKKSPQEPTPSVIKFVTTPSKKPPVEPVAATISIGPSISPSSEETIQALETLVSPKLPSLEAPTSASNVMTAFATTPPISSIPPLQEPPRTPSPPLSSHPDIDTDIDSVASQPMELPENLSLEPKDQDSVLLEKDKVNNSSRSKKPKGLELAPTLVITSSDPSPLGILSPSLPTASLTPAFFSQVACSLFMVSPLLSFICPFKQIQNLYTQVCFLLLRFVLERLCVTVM
# How it was run: as §1
# ELF3 = target: T4, ELF3 (Homo sapiens, UniProt P78545 1-371)
# T4 sequence: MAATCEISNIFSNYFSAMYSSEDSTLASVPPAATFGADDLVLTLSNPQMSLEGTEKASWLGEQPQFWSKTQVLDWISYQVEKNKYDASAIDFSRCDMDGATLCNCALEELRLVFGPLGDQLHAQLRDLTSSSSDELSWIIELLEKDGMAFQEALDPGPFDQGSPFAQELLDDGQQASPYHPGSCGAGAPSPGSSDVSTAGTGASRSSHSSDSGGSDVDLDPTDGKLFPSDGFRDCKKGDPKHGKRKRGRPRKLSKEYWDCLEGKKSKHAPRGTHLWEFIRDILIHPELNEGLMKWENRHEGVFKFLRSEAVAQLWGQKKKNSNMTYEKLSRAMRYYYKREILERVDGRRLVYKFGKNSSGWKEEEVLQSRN
# How it was run: as §1
# ETV1 = ETV1 (Homo sapiens, UniProt P50549 1-477)
# How it was run: as §1
# ERF = target: T5, ERF (Homo sapiens, UniProt P50548 1-548)
# T5 sequence: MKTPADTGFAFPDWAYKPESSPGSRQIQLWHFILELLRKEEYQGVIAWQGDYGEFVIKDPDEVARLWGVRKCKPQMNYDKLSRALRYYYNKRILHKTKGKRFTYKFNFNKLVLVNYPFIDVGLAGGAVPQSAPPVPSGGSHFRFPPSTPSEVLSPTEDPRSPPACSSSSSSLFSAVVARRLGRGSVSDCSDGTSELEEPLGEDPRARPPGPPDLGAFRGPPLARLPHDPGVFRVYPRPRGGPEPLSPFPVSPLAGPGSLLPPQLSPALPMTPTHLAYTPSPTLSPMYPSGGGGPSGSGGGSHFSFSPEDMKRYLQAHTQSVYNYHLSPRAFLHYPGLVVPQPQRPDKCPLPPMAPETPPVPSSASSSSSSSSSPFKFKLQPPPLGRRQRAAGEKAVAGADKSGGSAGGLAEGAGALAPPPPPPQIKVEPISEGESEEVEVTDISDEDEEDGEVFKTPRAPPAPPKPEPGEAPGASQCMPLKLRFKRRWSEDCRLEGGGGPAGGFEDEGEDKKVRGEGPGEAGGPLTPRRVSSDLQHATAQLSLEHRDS
# How it was run: as §1
# ETV7 = target: T6, ETV7 (Homo sapiens, UniProt Q9Y603 1-341)
# T6 sequence: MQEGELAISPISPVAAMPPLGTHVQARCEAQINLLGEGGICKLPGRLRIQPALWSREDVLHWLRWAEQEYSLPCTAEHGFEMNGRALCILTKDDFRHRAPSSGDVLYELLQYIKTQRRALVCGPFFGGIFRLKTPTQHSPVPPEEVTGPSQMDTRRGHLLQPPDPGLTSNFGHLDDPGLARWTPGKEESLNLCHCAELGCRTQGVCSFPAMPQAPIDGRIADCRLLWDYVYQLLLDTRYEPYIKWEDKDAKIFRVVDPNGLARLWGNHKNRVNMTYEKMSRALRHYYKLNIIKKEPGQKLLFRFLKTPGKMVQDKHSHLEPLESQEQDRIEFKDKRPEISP
# How it was run: as §1
# ETV3 = target: T7, ETV3 (Homo sapiens, UniProt P41162-2 1-143)
# T7 sequence: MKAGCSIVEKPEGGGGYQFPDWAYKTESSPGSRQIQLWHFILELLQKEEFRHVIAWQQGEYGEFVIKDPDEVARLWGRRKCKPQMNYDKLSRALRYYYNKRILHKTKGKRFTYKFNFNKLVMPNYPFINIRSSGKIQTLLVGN
# How it was run: as §1
# ETV6 = ETV6 (Homo sapiens, UniProt P41212 1-452)
# How it was run: as §1
# Sequence of ETV6 (P41212 whole entry): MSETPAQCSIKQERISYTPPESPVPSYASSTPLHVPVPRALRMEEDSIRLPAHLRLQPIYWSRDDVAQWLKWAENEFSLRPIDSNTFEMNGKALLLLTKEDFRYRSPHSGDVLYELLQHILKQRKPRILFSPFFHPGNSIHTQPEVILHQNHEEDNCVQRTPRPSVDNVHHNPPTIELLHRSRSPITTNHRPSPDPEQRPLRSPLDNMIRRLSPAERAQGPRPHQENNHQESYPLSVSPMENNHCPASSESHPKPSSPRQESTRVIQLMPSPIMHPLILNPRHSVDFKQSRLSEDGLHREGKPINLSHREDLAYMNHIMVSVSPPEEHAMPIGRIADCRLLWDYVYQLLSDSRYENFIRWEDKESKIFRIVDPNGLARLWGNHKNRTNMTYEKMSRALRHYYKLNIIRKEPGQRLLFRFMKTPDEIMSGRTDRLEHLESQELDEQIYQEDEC
# Sequence of ELF4 (Q99607 whole entry): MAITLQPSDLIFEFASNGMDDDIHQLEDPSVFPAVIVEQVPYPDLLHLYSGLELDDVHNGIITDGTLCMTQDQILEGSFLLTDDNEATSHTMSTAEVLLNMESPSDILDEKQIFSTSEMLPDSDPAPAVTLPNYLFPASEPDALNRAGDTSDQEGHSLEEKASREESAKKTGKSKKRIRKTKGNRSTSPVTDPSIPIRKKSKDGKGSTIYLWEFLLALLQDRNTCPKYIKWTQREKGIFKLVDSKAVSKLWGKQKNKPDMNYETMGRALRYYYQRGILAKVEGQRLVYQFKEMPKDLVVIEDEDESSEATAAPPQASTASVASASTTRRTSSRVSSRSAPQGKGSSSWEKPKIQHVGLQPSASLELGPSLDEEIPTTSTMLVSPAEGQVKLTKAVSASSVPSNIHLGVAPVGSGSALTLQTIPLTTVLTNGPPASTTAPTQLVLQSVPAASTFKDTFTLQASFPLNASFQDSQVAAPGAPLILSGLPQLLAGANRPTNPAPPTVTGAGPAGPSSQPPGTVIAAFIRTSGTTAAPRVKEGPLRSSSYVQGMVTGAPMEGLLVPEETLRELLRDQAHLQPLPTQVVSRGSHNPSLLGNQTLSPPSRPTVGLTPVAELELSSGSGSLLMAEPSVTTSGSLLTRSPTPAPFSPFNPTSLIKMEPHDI
# Sequence of ETV5 (P41161 whole entry): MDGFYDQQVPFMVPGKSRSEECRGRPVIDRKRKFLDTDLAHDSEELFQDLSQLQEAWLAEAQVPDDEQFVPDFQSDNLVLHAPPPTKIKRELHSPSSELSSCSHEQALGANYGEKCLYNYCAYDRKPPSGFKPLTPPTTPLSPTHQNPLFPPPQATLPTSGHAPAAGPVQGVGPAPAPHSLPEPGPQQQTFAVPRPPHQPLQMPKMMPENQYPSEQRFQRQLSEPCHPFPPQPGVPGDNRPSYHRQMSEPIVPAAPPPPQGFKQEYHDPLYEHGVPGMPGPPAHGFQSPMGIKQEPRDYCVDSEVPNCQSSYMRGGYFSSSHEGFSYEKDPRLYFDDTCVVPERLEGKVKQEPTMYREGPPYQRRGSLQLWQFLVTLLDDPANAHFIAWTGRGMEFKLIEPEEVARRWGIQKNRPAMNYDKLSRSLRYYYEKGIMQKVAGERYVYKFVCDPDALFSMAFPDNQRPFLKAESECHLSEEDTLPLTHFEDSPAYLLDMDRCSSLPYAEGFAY
# Sequence of ETV1 (P50549 whole entry): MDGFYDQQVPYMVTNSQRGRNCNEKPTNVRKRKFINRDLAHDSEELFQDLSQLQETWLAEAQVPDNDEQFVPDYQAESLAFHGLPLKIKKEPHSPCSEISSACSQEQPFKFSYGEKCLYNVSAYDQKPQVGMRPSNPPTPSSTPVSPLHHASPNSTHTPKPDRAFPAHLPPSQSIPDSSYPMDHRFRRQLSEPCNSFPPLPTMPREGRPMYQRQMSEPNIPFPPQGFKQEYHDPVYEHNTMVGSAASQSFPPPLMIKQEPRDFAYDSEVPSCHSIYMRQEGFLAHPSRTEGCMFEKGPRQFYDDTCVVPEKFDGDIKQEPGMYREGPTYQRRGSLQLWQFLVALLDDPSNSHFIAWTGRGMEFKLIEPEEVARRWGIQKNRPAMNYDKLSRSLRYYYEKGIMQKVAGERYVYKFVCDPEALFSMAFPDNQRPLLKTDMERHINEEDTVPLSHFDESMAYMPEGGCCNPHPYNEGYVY
sequence,measurement,setting,value
AGAAGT,binding signal,GABPA,"1.05 fold enrichment (6-mer frequency, TF over GST control)"
same,binding signal,EHF,"1.06 fold enrichment (6-mer frequency, TF over GST control)"
same,binding signal,SPI1,"1.24 fold enrichment (6-mer frequency, TF over GST control)"
same,binding signal,ETV5,"1.09 fold enrichment (6-mer frequency, TF over GST control)"
same,binding signal,ELF4,"1.06 fold enrichment (6-mer frequency, TF over GST control)"
same,binding signal,ELK4,"1.16 fold enrichment (6-mer frequency, TF over GST control)"
same,binding signal,ELF3,"1.05 fold enrichment (6-mer frequency, TF over GST control)"
same,binding signal,ETV1,"1.05 fold enrichment (6-mer frequency, TF over GST control)"
same,binding signal,ERF,"1.05 fold enrichment (6-mer frequency, TF over GST control)"
same,binding signal,ETV7,"1.13 fold enrichment (6-mer frequency, TF over GST control)"
same,binding signal,ETV3,"1.01 fold enrichment (6-mer frequency, TF over GST control)"
same,binding signal,ETV6,"1.07 fold enrichment (6-mer frequency, TF over GST control)"
